The values that follow come from ChEMBL document CHEMBL2218924, “A broad activity screen in support of a chemogenomic map for kinase signalling research and drug discovery” (Biochem J, 2013).

Broadly, the residual activity is the signal under treatment as a percentage of the control signal.

Each structure is given as a SMILES string.

Experiment [1] addresses T1, Rhodopsin kinase GRK7 (Homo sapiens) (UniProt Q8WTQ7).
T1 sequence (whole entry): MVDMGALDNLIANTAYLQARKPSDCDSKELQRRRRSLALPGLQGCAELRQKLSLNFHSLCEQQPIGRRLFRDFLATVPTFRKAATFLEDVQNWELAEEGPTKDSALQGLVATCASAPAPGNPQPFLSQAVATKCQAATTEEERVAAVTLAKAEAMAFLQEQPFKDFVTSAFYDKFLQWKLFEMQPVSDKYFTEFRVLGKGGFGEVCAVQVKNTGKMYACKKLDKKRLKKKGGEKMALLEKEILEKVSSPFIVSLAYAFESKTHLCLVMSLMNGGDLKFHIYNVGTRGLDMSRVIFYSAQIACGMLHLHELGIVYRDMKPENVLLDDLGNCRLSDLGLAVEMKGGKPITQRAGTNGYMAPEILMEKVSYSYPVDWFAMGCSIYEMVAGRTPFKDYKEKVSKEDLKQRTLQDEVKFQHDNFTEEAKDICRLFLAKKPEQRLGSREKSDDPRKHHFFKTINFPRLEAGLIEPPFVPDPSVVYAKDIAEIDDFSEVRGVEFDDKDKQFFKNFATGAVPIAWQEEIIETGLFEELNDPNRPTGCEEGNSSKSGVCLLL
The conditions noted are these: at 10 µM.

Experiment [2] has as its target Glycogen synthase kinase-3 alpha (Homo sapiens) (UniProt P49840). The note with it: at 1 µM.
Experiment [3] shares this target. The conditions noted are these: at 10 µM.
The target in experiment [4] is Glycogen synthase kinase-3 beta (Homo sapiens) (UniProt P49841). The conditions noted are these: at 1 µM.
Chain of Glycogen synthase kinase-3 beta (Homo sapiens) (P49841 whole entry, looked up): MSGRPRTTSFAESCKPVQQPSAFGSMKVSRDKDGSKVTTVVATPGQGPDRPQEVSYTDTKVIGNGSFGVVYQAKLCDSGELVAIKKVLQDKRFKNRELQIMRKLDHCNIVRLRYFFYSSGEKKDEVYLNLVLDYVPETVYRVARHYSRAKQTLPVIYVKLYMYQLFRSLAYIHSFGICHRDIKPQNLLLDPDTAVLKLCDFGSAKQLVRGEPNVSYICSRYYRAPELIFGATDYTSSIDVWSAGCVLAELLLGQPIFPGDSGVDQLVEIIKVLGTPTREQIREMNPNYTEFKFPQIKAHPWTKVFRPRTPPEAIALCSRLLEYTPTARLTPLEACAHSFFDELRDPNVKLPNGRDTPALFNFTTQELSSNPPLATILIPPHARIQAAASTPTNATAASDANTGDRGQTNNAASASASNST
For experiment [5] the target is unchanged. The conditions noted are these: at 10 µM.
For experiment [6], the target named is Homeodomain-interacting protein kinase 1 (Homo sapiens) (UniProt Q86Z02). The conditions noted are these: at 1 µM.
Chain of Homeodomain-interacting protein kinase 1 (Homo sapiens) (Q86Z02 whole entry, looked up): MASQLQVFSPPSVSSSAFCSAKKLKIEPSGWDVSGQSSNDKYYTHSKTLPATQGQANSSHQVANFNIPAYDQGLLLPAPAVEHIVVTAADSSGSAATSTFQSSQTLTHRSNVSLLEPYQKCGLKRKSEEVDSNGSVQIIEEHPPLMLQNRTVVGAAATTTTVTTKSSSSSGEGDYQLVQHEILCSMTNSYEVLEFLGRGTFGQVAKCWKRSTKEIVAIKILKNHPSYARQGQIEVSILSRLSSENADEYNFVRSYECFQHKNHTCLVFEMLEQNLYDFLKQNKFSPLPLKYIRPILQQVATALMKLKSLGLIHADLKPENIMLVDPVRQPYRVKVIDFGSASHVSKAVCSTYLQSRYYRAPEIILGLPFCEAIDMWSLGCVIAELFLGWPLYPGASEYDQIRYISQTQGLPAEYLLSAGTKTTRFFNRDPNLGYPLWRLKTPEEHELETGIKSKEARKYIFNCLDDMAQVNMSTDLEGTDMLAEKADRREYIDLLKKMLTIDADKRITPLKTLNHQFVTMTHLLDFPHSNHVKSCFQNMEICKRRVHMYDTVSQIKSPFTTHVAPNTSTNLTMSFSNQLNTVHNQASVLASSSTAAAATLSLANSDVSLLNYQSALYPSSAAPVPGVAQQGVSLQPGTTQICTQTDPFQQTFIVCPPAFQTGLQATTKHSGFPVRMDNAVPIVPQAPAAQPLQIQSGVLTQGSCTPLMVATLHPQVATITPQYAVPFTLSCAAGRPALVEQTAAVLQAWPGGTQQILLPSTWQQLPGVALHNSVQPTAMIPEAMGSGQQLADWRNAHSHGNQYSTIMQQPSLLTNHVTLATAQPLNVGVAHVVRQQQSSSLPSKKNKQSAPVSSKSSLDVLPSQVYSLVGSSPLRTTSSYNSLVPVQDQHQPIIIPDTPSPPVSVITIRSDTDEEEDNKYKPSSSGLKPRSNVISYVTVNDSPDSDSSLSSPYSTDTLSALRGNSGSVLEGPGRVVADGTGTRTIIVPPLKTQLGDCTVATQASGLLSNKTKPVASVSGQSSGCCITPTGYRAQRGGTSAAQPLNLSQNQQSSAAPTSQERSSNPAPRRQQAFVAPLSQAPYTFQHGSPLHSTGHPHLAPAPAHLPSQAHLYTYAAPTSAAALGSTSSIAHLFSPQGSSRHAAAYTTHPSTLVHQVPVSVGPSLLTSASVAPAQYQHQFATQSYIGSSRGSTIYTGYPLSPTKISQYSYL
Experiment [7] has the same target. The conditions noted are these: at 10 µM.
For experiment [8], the target named is Homeodomain-interacting protein kinase 2 (Homo sapiens) (UniProt Q9H2X6). The conditions noted are these: at 1 µM.
Chain of Homeodomain-interacting protein kinase 2 (Homo sapiens) (Q9H2X6 whole entry, looked up): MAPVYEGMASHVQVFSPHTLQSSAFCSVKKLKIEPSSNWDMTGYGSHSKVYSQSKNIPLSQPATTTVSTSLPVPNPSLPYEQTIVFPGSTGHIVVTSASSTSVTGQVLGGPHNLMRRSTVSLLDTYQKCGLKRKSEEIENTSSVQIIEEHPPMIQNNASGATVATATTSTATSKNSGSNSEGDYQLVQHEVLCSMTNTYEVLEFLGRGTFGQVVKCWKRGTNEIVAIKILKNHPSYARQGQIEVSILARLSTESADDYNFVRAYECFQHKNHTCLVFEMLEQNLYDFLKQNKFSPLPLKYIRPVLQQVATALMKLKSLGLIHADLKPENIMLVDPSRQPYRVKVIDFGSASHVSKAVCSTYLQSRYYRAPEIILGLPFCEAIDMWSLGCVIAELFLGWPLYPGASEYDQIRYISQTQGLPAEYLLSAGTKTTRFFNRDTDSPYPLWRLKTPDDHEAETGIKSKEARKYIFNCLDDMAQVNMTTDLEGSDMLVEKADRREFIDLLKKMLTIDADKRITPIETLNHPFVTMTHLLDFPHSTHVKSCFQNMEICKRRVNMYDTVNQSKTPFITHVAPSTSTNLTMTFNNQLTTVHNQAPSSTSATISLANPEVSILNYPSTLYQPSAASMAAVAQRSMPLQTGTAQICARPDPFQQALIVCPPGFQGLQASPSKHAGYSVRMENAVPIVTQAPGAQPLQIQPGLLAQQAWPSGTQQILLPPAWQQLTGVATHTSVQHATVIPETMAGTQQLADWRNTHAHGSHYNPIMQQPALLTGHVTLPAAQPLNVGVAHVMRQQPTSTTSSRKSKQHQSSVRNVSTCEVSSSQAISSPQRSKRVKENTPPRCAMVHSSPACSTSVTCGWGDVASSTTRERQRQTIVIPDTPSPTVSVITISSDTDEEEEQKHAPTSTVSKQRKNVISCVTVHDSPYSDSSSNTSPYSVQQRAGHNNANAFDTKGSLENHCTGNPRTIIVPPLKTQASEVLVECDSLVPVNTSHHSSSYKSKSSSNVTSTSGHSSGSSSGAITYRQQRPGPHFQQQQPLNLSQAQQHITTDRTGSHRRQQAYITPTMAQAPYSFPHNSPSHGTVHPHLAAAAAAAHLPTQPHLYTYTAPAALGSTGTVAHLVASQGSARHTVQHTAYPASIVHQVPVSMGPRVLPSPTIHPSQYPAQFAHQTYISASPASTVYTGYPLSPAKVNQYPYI
For experiment [9] the target is unchanged. The conditions noted are these: at 10 µM.
In experiment [10] the target is Homeodomain-interacting protein kinase 3 (Homo sapiens) (UniProt Q9H422). The conditions noted are these: at 1 µM.
Chain of Homeodomain-interacting protein kinase 3 (Homo sapiens) (Q9H422 whole entry, looked up): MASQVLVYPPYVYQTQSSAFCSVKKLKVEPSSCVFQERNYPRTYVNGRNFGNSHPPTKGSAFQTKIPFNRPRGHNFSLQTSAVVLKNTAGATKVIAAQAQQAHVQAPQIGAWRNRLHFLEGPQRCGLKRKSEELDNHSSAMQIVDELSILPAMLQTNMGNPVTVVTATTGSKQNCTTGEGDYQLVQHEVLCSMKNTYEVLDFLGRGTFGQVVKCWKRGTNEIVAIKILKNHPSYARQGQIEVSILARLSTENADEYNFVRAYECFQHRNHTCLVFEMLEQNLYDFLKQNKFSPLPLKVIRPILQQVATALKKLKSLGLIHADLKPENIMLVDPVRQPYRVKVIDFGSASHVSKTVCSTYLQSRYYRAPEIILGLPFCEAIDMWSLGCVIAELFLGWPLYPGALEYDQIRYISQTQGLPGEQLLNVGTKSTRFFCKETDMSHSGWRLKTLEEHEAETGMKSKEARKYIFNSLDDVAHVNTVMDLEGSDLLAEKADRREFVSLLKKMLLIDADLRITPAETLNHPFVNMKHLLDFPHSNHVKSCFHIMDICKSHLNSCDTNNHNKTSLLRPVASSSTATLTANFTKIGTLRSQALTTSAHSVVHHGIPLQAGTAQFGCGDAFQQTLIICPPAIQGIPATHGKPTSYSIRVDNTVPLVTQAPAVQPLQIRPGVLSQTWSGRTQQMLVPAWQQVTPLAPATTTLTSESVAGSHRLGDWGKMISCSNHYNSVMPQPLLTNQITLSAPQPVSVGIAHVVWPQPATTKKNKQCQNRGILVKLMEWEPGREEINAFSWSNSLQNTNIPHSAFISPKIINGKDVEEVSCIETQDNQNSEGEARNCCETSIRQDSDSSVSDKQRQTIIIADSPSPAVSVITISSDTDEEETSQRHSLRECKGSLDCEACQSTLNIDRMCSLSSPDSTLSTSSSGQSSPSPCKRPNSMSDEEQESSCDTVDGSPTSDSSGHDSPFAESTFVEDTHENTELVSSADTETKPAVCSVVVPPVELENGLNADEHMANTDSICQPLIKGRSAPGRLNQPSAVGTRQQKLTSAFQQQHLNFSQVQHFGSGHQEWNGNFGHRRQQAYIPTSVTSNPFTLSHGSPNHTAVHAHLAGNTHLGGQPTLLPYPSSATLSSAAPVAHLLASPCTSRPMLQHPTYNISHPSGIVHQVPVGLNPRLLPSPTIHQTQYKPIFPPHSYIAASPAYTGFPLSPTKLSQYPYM
The target is the same in experiment [11]. The note with it: at 10 µM.
Experiment [12] has as its target T2, Serine/threonine-protein kinase haspin (Homo sapiens) (UniProt Q8TF76).
T2 sequence (whole entry): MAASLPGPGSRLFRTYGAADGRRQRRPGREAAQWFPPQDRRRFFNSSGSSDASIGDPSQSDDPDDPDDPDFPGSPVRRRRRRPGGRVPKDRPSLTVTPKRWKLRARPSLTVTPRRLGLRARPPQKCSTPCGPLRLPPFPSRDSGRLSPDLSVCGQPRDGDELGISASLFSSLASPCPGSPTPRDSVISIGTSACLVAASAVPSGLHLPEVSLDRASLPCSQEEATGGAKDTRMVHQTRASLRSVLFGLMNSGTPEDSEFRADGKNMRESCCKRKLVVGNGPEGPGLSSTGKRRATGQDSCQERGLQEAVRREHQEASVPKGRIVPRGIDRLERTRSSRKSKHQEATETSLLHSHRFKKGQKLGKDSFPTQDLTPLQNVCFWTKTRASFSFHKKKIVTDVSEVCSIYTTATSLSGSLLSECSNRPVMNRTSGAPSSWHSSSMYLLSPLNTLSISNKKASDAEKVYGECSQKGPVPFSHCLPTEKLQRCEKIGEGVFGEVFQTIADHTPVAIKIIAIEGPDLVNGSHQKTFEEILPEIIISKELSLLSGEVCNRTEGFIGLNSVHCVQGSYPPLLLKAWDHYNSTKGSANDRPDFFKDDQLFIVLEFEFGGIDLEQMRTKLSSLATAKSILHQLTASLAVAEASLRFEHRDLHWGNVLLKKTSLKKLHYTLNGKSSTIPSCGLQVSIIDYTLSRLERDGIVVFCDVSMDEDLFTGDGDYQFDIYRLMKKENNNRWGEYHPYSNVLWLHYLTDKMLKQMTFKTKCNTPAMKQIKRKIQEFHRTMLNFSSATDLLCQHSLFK
The note with it: at 1 µM.

Experiment [13] deals with T2, Serine/threonine-protein kinase haspin (Homo sapiens). The note with it: at 10 µM.
Experiment [14] has as its target Tyrosine-protein kinase HCK (Homo sapiens) (UniProt P08631). The conditions noted are these: at 1 µM.
For experiment [15] the target is unchanged. The conditions noted are these: at 10 µM.
Experiment [16] has the same target. The note with it: at 1 µM. This is another data set of the same source.
For experiment [17] the target is unchanged. The note with it: at 10 µM. The source holds these as a separate data set.
The target of experiment [18] is Insulin-like growth factor 1 receptor (Homo sapiens) (UniProt P08069). The conditions noted are these: at 1 µM.
For experiment [19] the target is unchanged. The conditions noted are these: at 10 µM.
Experiment [20] has as its target T3, Protein kinase C zeta type (Homo sapiens) (UniProt Q05513).
T3 sequence (whole entry): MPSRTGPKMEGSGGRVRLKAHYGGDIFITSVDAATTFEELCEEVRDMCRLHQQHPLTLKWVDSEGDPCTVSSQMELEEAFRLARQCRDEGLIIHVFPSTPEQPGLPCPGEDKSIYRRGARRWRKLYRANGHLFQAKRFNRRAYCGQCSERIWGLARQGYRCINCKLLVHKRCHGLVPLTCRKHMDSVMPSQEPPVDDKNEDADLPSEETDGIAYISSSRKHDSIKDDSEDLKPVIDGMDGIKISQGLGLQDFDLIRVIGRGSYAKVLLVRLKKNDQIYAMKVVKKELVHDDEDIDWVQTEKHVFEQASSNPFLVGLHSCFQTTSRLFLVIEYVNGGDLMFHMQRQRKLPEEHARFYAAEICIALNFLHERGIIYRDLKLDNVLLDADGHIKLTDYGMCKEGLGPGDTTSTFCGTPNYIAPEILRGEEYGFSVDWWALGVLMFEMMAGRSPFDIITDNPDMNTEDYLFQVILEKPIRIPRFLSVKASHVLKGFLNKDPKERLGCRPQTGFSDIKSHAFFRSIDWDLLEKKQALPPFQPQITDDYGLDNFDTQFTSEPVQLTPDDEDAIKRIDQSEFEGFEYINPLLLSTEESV
The note with it: at 10 µM.

Chain of Tyrosine-protein kinase HCK (Homo sapiens) (P08631 2-526 limits assumed): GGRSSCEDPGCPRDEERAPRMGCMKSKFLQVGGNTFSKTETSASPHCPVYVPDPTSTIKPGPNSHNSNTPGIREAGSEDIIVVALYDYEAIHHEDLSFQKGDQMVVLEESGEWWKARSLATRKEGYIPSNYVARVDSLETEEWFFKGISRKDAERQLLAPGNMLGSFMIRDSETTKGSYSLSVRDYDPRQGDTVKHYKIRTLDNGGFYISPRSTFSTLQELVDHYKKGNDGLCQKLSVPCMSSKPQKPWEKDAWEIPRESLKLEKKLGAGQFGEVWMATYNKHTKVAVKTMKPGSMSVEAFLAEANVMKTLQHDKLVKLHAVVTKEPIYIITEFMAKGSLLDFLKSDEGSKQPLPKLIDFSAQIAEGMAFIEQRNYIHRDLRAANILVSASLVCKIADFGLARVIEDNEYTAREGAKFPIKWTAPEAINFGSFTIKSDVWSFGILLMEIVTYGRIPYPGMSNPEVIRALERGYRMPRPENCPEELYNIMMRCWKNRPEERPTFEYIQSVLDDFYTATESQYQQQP
Chain of Glycogen synthase kinase-3 alpha (Homo sapiens) (P49840 2-483 limits assumed): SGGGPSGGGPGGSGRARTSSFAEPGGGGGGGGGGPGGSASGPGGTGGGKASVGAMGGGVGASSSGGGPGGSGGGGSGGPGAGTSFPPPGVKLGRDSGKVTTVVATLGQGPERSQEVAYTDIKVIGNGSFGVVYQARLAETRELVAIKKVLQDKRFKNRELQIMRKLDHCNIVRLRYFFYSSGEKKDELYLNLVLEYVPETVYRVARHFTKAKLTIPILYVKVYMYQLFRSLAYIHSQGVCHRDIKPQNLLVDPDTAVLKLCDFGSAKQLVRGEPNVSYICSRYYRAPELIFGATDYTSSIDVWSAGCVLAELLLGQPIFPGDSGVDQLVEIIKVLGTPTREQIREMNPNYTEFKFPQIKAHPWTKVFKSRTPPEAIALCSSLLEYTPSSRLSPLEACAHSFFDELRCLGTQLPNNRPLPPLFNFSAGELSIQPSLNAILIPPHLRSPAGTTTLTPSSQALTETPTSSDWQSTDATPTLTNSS

Regarding `NC(=O)c1ccc2[nH]c(-c3ccc(Oc4ccc(Cl)cc4)cc3)nc2c1`, the residual activity in [1] is 77%; in experiment [2] it was 101%; in experiment [3] it was 86%; in [4], 105%; in experiment [5], 130%; in [6] it was 104%. Also, the residual activity was 96% in experiment [7]; 98% in experiment [8]; 100% in experiment [9]; 92% in [10]; 98% in [11]; 89% in experiment [12]. Moreover, the residual activity in [13] stood at 96%; in experiment [14] it was 72%; in experiment [15], 60%; in experiment [16], 96%; in experiment [17], 89%; in experiment [18] it was 140%. Besides, the residual activity in experiment [19] turned out to be 98%; in experiment [20], 100%.

Regarding `CC(=O)O/N=C1\C(=C2\C(=O)Nc3cc(Br)ccc32)Nc2ccccc21`, the residual activity is 87% in [1]; 4% in [2]; 0% in experiment [3]; 14% in experiment [4]; 2% in experiment [5]; 95% in experiment [6]. In addition, the residual activity in experiment [7] worked out at 85%; in [8] it was 84%; in [9], 43%; in experiment [10], 93%; in [11], 76%; in experiment [12], 93%. Further, the residual activity in experiment [13] was 74%; in experiment [14], 22%; in experiment [15] it was 9%; in experiment [16], 3%; in [17] it was -1%; in experiment [18] it was 142%. Further, the values for the residual activity in [19] and in experiment [20] were 110% and 95%, respectively.

`N#CCCc1ccc2c(c1)-c1[nH]c3ccc([N+](=O)[O-])cc3c1CC(=O)N2`: the residual activity in experiment [2] is 1%; in experiment [3], 0%; in [4] it was -3%; in [5] it was 0%; in experiment [8] it was 64%; in [9], 24%. Moreover, the residual activity came out at 74% in experiment [13]; 30% in experiment [14]; 6% in experiment [15]; 27% in [16]; 16% in [17]; 117% in experiment [18]. Besides, the figures for the residual activity in experiment [19] and in [20] were 144% and 41%, respectively.

Take `c1ccc(-c2n[nH]c3c2oc2ccccc23)cc1`: the residual activity in experiment [1] was 64%; in [4], 95%; in [5], 67%; in experiment [8], 98%; in [9] it was 58%; in experiment [10] it was 92%. Besides, the residual activity was determined as 61% in experiment [11]; 90% in experiment [12]; 48% in experiment [13]; 71% in experiment [14]; 51% in experiment [15]; 98% in [16]. Further, the residual activity was found to be 81% in experiment [17], 139% in experiment [19] and 117% in experiment [20].

Turning to `O=C1Nc2ccc(Br)cc2/C1=C\c1cc2c([nH]1)CCCC2`, the residual activity stood at 113% in experiment [2]; 122% in experiment [3]; 99% in experiment [7]; 82% in [8]; 97% in experiment [10]; 76% in experiment [11]. Besides, the residual activity in experiment [14] amounted to 59%; in experiment [15] it was 52%; in experiment [19], 128%; in experiment [20], 102%.

For the molecule `c1ccc2c(-c3ccncc3)c[nH]c2c1`, the residual activity in experiment [1] stood at 79%; in [3], 135%; in experiment [4] it was 94%; in [5], 88%; in experiment [6], 95%; in [7], 98%. The residual activity in experiment [8] was 100%; in experiment [9], 85%; in experiment [10], 95%; in experiment [11] it was 91%; in experiment [12], 48%; in experiment [13], 8%. The residual activity in experiment [14] came out at 68%; in [15], 65%; in [16] it was 104%; in [17], 89%; in experiment [20], 84%.

Turning to `CC[n+]1c(/C=C/N(C)c2ccccc2)n(-c2ccccc2)c2ccc(-c3nc4ccccc4s3)cc21`, the residual activity in [1] was 97%; in experiment [2], 122%; in experiment [4], 109%; in experiment [5], 116%; in [6], 102%; in experiment [7] it was 93%. For the same molecule, the residual activity is 95% in experiment [8]; 77% in [9]; 99% in [10]; 99% in experiment [12]; 59% in experiment [13]; 97% in experiment [14]. Further, the residual activity in [15] was found to be 34%; in experiment [16] it was 104%; in experiment [17] it was 95%; in [18], 126%; in experiment [19], 43%; in experiment [20], 96%.

As for `CN(C)CCCn1cc(C2=C(c3c[nH]c4ccccc34)C(=O)NC2=O)c2ccccc21`, the residual activity is 7% in experiment [1]; 18% in [2]; 2% in [3]; 24% in experiment [4]; 3% in experiment [5]; 90% in [6]. The residual activity worked out at 53% in experiment [7]; 69% in [8]; 21% in [9]; 87% in [10]; 35% in experiment [11]; 43% in experiment [12]. Also, the residual activity in experiment [13] is 12%; in experiment [14] it was 74%; in experiment [15], 54%; in experiment [16] it was 113%; in experiment [17] it was 84%; in [18], 127%. Further, the residual activity in experiment [20] stood at 16%.
